Data as given in PubChem BioAssay AID1508600 (Functional Genomics Laboratory (NCATS/FGL), 2020).
Among all 53,000 sequences or so, about 3,700 (7%) were called active.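 How the source made its calls: active means gene knockdowns whose robust z-score for IL-1 alpha signal is at least 2 or at most -2, so actives lie on both sides; inactive means the rest.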 The full list was thinned out, with actives kept by preference.

test: Components of the Cytosolic LPS Sensing Pathway: Gene Identification via Genome-wide siRNA Screen; conditions: RAW264.7 macrophages, IL-1a HTRF, actives lie on both sides, screened at 100 nM (by protocol), cells primed 5 h with Pam3CSK4 first;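 further: robust z of the log signal after scaling to non-targeting control siRNA wells of the plate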
Outline: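 Using IL-1a HTRF as read-out, the screen measured release from RAW264.7 cells after 48h siRNA knockdown (100 nM), 5 h Pam3CSK4 priming and 24 h cytosolic LipidA. Values were expressed relative to negative-control wells as robust z-scores.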

z-score, active:
GCCAAUUGGACCUUAGAAATT against Nup107 -2.58
GGUCCAAGAGAAAUGUGUATT against Hacd4 -2.55
GGCCCAUCCUGAAACCAAATT against Wfdc15b -2.04
GGCAGAAUGGGCUUAUGUCTT against Trabd -2.54
GGCACUUUCGGGAAUUCACTT against Nup160 -2.5
GCCUAUGCUCAACUUCUCGTT against Thap4 -3.31
GGACUGUUUACUCAGCUCATT against Slc25a33 -2.02
GGCAUGAAGUUUGAAGCCATT against Cnnm2 -2.47
GGUUAGAGAUUGUUCUGUUTT against Olfr267 2.02
GCUACAGACUGAACAAUGATT against Rbm17 -2.08
CGUGGACUAAAAGUUUUCATT against Mmp12 3.63
GGUACCUAGGAUGCUCUCATT against Ift140 -2.23
GGAACCAACCAGGAGAAAUTT against Ms4a4d -2.58
GGAUGAAGAAGAUGAAGAUTT against Prepl -2.62
GGGCUAUGCAGACCUGUACTT against Cyb561 -2.45
CCGUCACUUUUAACCAUGUTT against Speg 4.19
GCAUUUGUGGCCUAUGCUCTT against Naprt -2.16
GGGCAAUUAGUAAAGGCUATT against Eif2s3x 2.02
GGAAAUUGUGGACAUGAUCTT against Sult1c1 -3.27
GGAAAAGGAAACCCAGAGCTT against Tdg -2.4
GGCGGAUACUUGAUCGAAATT against Exoc3 2.41

z-score, inactive:
CCAUGGUCAUCCCGAUGUUTT against Olfr1454 0.171
GCAUCCUGAUCACUUAACATT against Cep170 -0.732
GGCAGCAUGAUUAUUUCAATT against Gm4861 -0.0747
CCGAACAGAGGAAGAAGGCTT against Olfr816 0.281
GGAAACAUCCAAGAAAAAUTT against Ap1s2 -0.489
GGCAAGAAACAGUCAUAAGTT against Eps8l3 0.404
GGAGAUUAUUAACUUCACCTT against Hcn3 -0.895
GGAGAGGCAUCUUUUCCUATT against Arhgap20 -0.338
GGCUUUCUCCAAGCUAUAUTT against Tdgf1 -1.83
GGGAAGAACUGUGAUUAUUTT against Hspd1 0.625
GGAAAAGUUGCAUUUGGUCTT against Wdr17 -1.02
GCAGAUCAAAUUUAGCUGATT against Wwc2 0.266
GGCCAGAAGAUCUUCACCATT against Furin 0.449
GGAUAACCUAAUGUAGAUATT against Nphs2 -0.0675
GGAGAAAAUUCAAGUCACCTT against Olfr663 0.215
GGAGCUAGAUAGGAAAAAATT against Vill -1.44
GGAGGUGGAUCAAAUGGCATT against Gnrh1 -0.667
CCAAGUGGUACGACCAUGATT against Gcnt3 1.3
GCCGGGAGAAAUAAAUGGUTT against Mif -0.654
GGAAGUCUACAAGUGGCCATT against Nr1d1 -0.467
GGCUUAAGUGUGCAGCUACTT against B3gnt4 -0.479
GGUGUAUACUGUGAAAUCATT against Notch1 -0.319
GGAAGACACUCCUCUGCUCTT against Oca2 1.63
GGUUCGUAAAAUUAUUAGGTT against Vcl 1.09
GGGAAGAAAAUCAAACUCATT against Fabp1 0.504
GCAAAACACACUGAUGGUGTT against Stx16 0.835
GGUAGAAACUGACCACAUATT against Aifm1 0.917
GGUGAAAGAGAAGACUGAATT against Aimp1 -0.418
CCAAUUAUUAUCCAAGGGCTT against Slc16a6 -0.0144
GGUUUUUCUAAGAGAACGGTT against Rnft1 -0.558
UUCAUUCAUAUGGACAGUUTT against Psg19 1.73
GGGCCUUCUGAUUUAAAAGTT against Slc43a3 -1.01
GCUGUAUCCAGCUUUUCGGTT against Tcf3 -0.43
GGAUUUGGAAAAUUGAUGCTT against Ahi1 0.97
GGAAAAUUCAUCCUUAGUATT against Wdr61 -0.086
GGGUUUGGACUGAUAUACUTT against Vrk2 -0.465
GAGGUCAUUAUACCAUUGGTT against Tuba3b 0.554
GGACUGAUAUCAUUUCUGATT against Flacc1 -1
GGCCCUUACAGAGUCUGGATT against B930095G15Rik 0.833
GGACAGACGUGCACUUAGATT against Garnl3 0.875
GGAAAAUGAUAGCAGACAUTT against Zfp810 -1.72
UGCCACUGCCAAAAAAUAATT against Tex18 -0.838
GGCACAAGAAAUUUGAUGATT against Gpc6 -1.91
GGCGGAUCUCUUGAGUGUUTT against Glyctk 0.213
GGUUGAGUGUUUGAAGUCATT against Slc38a11 -1.9
GGUUUCUGUUUUGUCACACTT against Slc22a13b -0.535
GGCGUGAUCGCUCUCCAAUTT against Ncoa5 0.834
CGGUCUUUAUACACAUAUATT against Wnt7a -0.0297
GUUACAAAACAUCGGUGGGTT against Vsig2 1.06
GGCAAGUCUAAAAUACAUUTT against St6galnac4 -0.439
GGGCUUCACUUCCUUAGGATT against Cog3 0.0276
GGUCUGCUCAAUGCUAUCATT against Olfr918 -1.47
CCUUCCACAAAUACUCAGGTT against S100a4 0.562
GGCAAUCCAGGCAAUAUCATT against C1qa -0.808
GGACGAGAAUCAAGAGCAGTT against Cdkn1c -0.0249
GCUUGUGCCGGAUAAAGGUTT against Gng3 -0.748
CGACAAUGCCAUCGAUUCGTT against Sdc3 0.0399
CCUUAAACAGCUUUUCAGATT against Dync2h1 0.472
GGAUGUUGGUACUUUUUGATT against Pwp1 -0.254
GGUUAUGAUGGGACUUCUCTT against Tmem37 -1.34
GCUUAGUGGUUCUUAUUUGTT against Olfr893 -0.214
GGGAAUUUAAUUUUUCGUGTT against Sfn -0.642
GGCCGUGAUGCUAGAGAACTT against Zfp661 0.131
GGGUCAUCCAAAUGGUUUGTT against Grm6 0.323
GGAUUUCACAGUCAAAAUUTT against Insrr -0.825
GCGGUAUGGCAUGGUACAUTT against LTO1 -0.855
GGUGUGUUACUGAUGAUUCTT against Olfr669 -0.37
GUGCUUCUGAUCUCCUACATT against Olfr223 1
GACUGAACAGAUCUACUCUTT against Klra7 -0.413
GCUCAGAGAUUAUGGCAUCTT against Snrnp25 0.687
GCAGAUGCUUCGGUGAAAATT against Defb15 0.998
GGGUUUUGGAUGGCGAAUATT against Lgals7 -0.0835
GGUGGUGACCUUGGAUGUUTT against Gstp3 -0.00982
CGCUGAAAGUGAACGUAGGTT against Kcnv2 -1.14
GGACACCUGAAGUUAGUUUTT against Ndufaf1 0.622
GGAACCAGUUUAAAUGAUUTT against Marchf7 0.04
GGAGGUAGAAAAGACAAAATT against Jrk 1.96
CCCUAAAACCAAAUGUACATT against Tet2 1.7
GGAGGUUUUCCGAAGUAUUTT against Pnpt1 1.2
GCACCCAUAUCAACGAGGUTT against Olfr924 0.484
GGCAGUCUUAUAAUUCAUCTT against Zfp944 -1.08
GCCAGAGUACCACAUUAGUTT against Pcdhga4 0.921
GGAUAGUUUUGUGUUUGAUTT against Gab2 0.932
GGUAGAAGAAUUGUUUGUGTT against Tcp11l1 0.967
GGAGGAUUACAACACUGUUTT against Enpp3 -0.617
GCAUAUGCUUUUACAACACTT against Zfp280c 0.252
GGAUGGAGUUCACAUUUUCTT against Utp11 0.816
